# Legend:
# [1] = molecular target: Phosphoglycerate mutase 1 (UniProt Q9DBJ1); assay: cross-link between two proteins; cross-linking mass spectrometry
# [2] = molecular target: RCC1-like G exchanging factor-like protein (UniProt Q96I51); assay: as above
# [3] = molecular target: Proteasome subunit alpha type-6 (UniProt P60900); assay: as above
# [4] = molecular target: Osteopetrosis-associated transmembrane protein 1 (UniProt Q86WC4); assay: as above
# Septin-5 = Septin-5 (UniProt Q9Z2Q6); assay: as above
# [5] = molecular target: Nucleosome assembly protein 1-like 4 (UniProt Q78ZA7); assay: as above
# [6] = molecular target: Sodium/potassium-transporting ATPase subunit alpha-1 (UniProt Q8VDN2); assay: as above
# [7] = molecular target: Potassium voltage-gated channel subfamily A member 2 (UniProt P63141); assay: as above
# Prefoldin subunit 5 = Prefoldin subunit 5 (UniProt Q99471); assay: as above
# [8] = molecular target: Polymerase delta-interacting protein 2 (UniProt Q9Y2S7); assay: as above
# Septin-10 = Septin-10 (UniProt Q9P0V9); assay: as above
# [9] = molecular target: Plasma membrane calcium-transporting ATPase 4 (UniProt Q6Q477); assay: as above
# [10] = molecular target: Proteasome subunit beta type-4 (UniProt P99026); assay: as above
# [11] = molecular target: S-adenosylhomocysteine hydrolase-like protein 1 (UniProt Q80SW1); assay: as above
# [12] = molecular target: Proteasome subunit alpha type-6 (UniProt Q9QUM9); assay: as above
# [13] = molecular target: Ragulator complex protein LAMTOR3 (UniProt Q9UHA4); assay: as above
# [14] = molecular target: Proteasome subunit beta type-7 (UniProt P70195); assay: as above
# Septin-2 = Septin-2 (UniProt Q15019); assay: as above
# [15] = molecular target: Peptidyl-prolyl cis-trans isomerase B (UniProt P23284); assay: as above
# [16] = molecular target: Proteasome activator complex subunit 2 (UniProt P97372); assay: as above
# Septin-8 = Septin-8 (UniProt Q8CHH9); assay: as above
# Peroxiredoxin-4 = Peroxiredoxin-4 (UniProt Q13162); assay: as above
# [17] = molecular target: Ras-related protein Rab-3A (UniProt P63011); assay: as above
# Putative protein FAM10A5 = Putative protein FAM10A5 (UniProt Q8NFI4); assay: as above
# [18] = molecular target: Rho guanine nucleotide exchange factor 7 (UniProt Q9ES28); assay: as above
# [19] = molecular target: Small ribosomal subunit protein mS40 (UniProt Q9Y676); assay: as above
# [20] = molecular target: Ribosome-binding protein 1 (UniProt Q9P2E9); assay: as above
# [21] = molecular target: Peroxisomal bifunctional enzyme (UniProt Q08426); assay: as above
# [22] = molecular target: Spectrin alpha chain, non-erythrocytic 1 (UniProt P16546); assay: as above
# [23] = molecular target: Splicing factor 3B subunit 2 (UniProt Q13435); assay: as above
# [24] = molecular target: Sodium/potassium-transporting ATPase subunit alpha-2 (UniProt Q6PIE5); assay: as above
# [25] = molecular target: Non-selective voltage-gated ion channel VDAC3 (UniProt Q9Y277); assay: as above
# Radixin = Radixin (UniProt P35241); assay: as above
# [26] = molecular target: Ras-related protein Rab-5C (UniProt P51148); assay: cross-linking mass spectrometry
# [27] = molecular target: T-complex protein 1 subunit gamma (UniProt P49368); assay: cross-linking mass spectrometry
# [28] = molecular target: tRNA-splicing ligase complex subunit RTRAF (UniProt Q9Y224); assay: cross-linking mass spectrometry
# [29] = molecular target: Succinate--CoA ligase [ADP-forming] subunit beta, mitochondrial (UniProt Q9P2R7); assay: cross-link between two proteins; cross-linking mass spectrometry
# Synapsin-2 = Synapsin-2 (UniProt Q64332); assay: as above
# [30] = molecular target: Vesicle-associated membrane protein 1 (UniProt Q62442); assay: as above
# Synapsin-3 = Synapsin-3 (UniProt Q8JZP2); assay: as above
# [31] = molecular target: Synaptic vesicle glycoprotein 2A (UniProt Q9JIS5); assay: as above
# Synaptopodin = Synaptopodin (UniProt Q8CC35); assay: as above
# Synaptotagmin-2 = Synaptotagmin-2 (UniProt P46097); assay: as above
# [32] = molecular target: T-complex protein 1 subunit beta (UniProt P80314); assay: as above
# [33] = molecular target: T-complex protein 1 subunit delta (UniProt P80315); assay: as above
# [34] = molecular target: T-complex protein 1 subunit theta (UniProt P42932); assay: as above
# [35] = molecular target: T-complex protein 1 subunit epsilon (UniProt P80316); assay: as above
# [36] = molecular target: T-complex protein 1 subunit gamma (UniProt P80318); assay: as above
# [37] = molecular target: T-complex protein 1 subunit zeta (UniProt P80317); assay: as above
# Talin-2 = Talin-2 (UniProt Q71LX4); assay: as above
# [38] = molecular target: Thioredoxin domain-containing protein 5 (UniProt Q8NBS9); assay: as above
# [39] = molecular target: Transcriptional activator protein Pur-alpha (UniProt P42669); assay: as above
# [40] = molecular target: Translation machinery-associated protein 7 (UniProt Q9Y2S6); assay: as above
# [41] = molecular target: Transmembrane emp24 domain-containing protein 5 (UniProt Q9Y3A6); assay: as above
# [42] = molecular target: Trifunctional enzyme subunit alpha, mitochondrial (UniProt P40939); assay: as above
# Tubulin alpha-1A chain = Tubulin alpha-1A chain (UniProt P68369); assay: as above
# [43] = molecular target: UDP-glucose:glycoprotein glucosyltransferase 1 (UniProt Q9NYU2); assay: as above
# [44] = molecular target: Ubiquitin-like protein NEDD8 (UniProt Q15843); assay: as above
# [45] = molecular target: V-type proton ATPase subunit C 1 (UniProt Q9Z1G3); assay: as above
# [46] = molecular target: V-type proton ATPase subunit F (UniProt Q9D1K2); assay: as above
# [47] = molecular target: V-type proton ATPase subunit D (UniProt P57746); assay: as above
# [48] = molecular target: V-type proton ATPase subunit E 1 (UniProt P50518); assay: as above
# [49] = molecular target: V-type proton ATPase subunit G 1 (UniProt Q9CR51); assay: as above
# [50] = molecular target: V-type proton ATPase subunit G 2 (UniProt Q9WTT4); assay: as above
# [51] = molecular target: V-type proton ATPase subunit H (UniProt Q8BVE3); assay: as above
# [52] = molecular target: Vesicle transport through interaction with t-SNAREs homolog 1B (UniProt Q9UEU0); assay: as above
# [53] = molecular target: Vesicle-associated membrane protein-associated protein A (UniProt Q9WV55); assay: as above
# Vimentin = Vimentin (UniProt P08670); assay: as above
# [54] = molecular target: tRNA-splicing ligase complex subunit RTRAF (UniProt Q9CQE8); assay: as above
# [55] = molecular target: Cytochrome c oxidase assembly factor 7 (UniProt Q96BR5); assay: mass-spectrometry hit list; affinity purification or IP with mass spectrometry; cross-linking mass spectrometry
substance,measurement,setting,value
"Phosphoglycerate mutase 2, O70250",listed as a hit,[1],yes
"Nucleoside diphosphate kinase 6, mitochondrial, O75414",listed as a hit,[2],yes
"Proteasome subunit alpha type-2, P25787",listed as a hit,[3],yes
"H(+)/Cl(-) exchange transporter 7, P51798",listed as a hit,[4],yes
"Septin-4, P28661",listed as a hit,Septin-5,yes
"Nucleosome assembly protein 1-like 1, P28656",listed as a hit,[5],yes
"Septin-6, Q9R1T4",listed as a hit,Septin-5,yes
"FXYD domain-containing ion transport regulator 7, P59648",listed as a hit,[6],yes
"Voltage-gated potassium channel subunit beta-2, P62482",listed as a hit,[7],yes
"Prefoldin subunit 1, O60925",listed as a hit,Prefoldin subunit 5,yes
"ATP-dependent clpX-like chaperone, mitochondrial, O76031",listed as a hit,[8],yes
"Septin-2, Q15019",listed as a hit,Septin-10,yes
"Plasma membrane calcium-transporting ATPase 1, G5E829",listed as a hit,[9],yes
"Septin-8, Q8CHH9",listed as a hit,Septin-5,yes
"Proteasome subunit beta type-7, P70195",listed as a hit,[10],yes
"S-adenosylhomocysteine hydrolase-like protein 2, Q68FL4",listed as a hit,[11],yes
"Proteasome subunit alpha type-2, P49722",listed as a hit,[12],yes
"ADP-ribosylation factor-like protein 8B, Q9NVJ2",listed as a hit,[13],yes
"Proteasome subunit beta type-1, O09061",listed as a hit,[14],yes
"Septin-6, Q14141",listed as a hit,Septin-2,yes
"Protein disulfide-isomerase A4, P13667",listed as a hit,[15],yes
"Proteasome activator complex subunit 1, P97371",listed as a hit,[16],yes
"Septin-11, Q8C1B7",listed as a hit,Septin-5,yes
same,listed as a hit,Septin-8,yes
"Peroxiredoxin-1, Q06830",listed as a hit,Peroxiredoxin-4,yes
"Ras-related protein Rab-3C, P62823",listed as a hit,[17],yes
"Hsc70-interacting protein, P50502",listed as a hit,Putative protein FAM10A5,yes
"ARF GTPase-activating protein GIT1, Q68FF6",listed as a hit,[18],yes
"Haloacid dehalogenase-like hydrolase domain-containing protein 3, Q9BSH5",listed as a hit,[19],yes
"Dual E2 ubiquitin-conjugating enzyme/E3 ubiquitin-protein ligase BIRC6, Q9NR09",listed as a hit,[20],yes
"Catalase, P04040",listed as a hit,[21],yes
"Spectrin beta chain, erythrocytic, P15508",listed as a hit,[22],yes
"U2 small nuclear ribonucleoprotein B'', P08579",listed as a hit,[23],yes
"Excitatory amino acid transporter 1, P56564",listed as a hit,[24],yes
"Non-selective voltage-gated ion channel VDAC2, P45880",listed as a hit,[25],yes
"Moesin, P26038",listed as a hit,Radixin,yes
"Ras-related protein Rab-5A, P20339",listed as a hit,[26],yes
"Programmed cell death protein 5, O14737",listed as a hit,[27],yes
"ATP-dependent RNA helicase DDX1, Q92499",listed as a hit,[28],yes
"Succinate--CoA ligase [ADP/GDP-forming] subunit alpha, mitochondrial, P53597",listed as a hit,[29],yes
"Synapsin-1, O88935",listed as a hit,Synapsin-2,yes
same,listed as a hit,[30],yes
"Synapsin-2, Q64332",listed as a hit,Synapsin-3,yes
"Synaptophysin, Q62277",listed as a hit,[31],yes
"Alpha-actinin-1, Q7TPR4",listed as a hit,Synaptopodin,yes
"Synaptotagmin-1, P46096",listed as a hit,Synaptotagmin-2,yes
"T-complex protein 1 subunit eta, P80313",listed as a hit,[32],yes
"T-complex protein 1 subunit alpha, P11983",listed as a hit,[33],yes
same,listed as a hit,[34],yes
"T-complex protein 1 subunit beta, P80314",listed as a hit,[33],yes
same,listed as a hit,[35],yes
"T-complex protein 1 subunit delta, P80315",listed as a hit,[35],yes
"T-complex protein 1 subunit zeta, P80317",listed as a hit,[36],yes
"T-complex protein 1 subunit theta, P42932",listed as a hit,[37],yes
"Talin-1, P26039",listed as a hit,Talin-2,yes
"Peroxiredoxin-4, Q13162",listed as a hit,[38],yes
"Transcriptional regulator protein Pur-beta, O35295",listed as a hit,[39],yes
"Nuclease EXOG, mitochondrial, Q9Y2C4",listed as a hit,[40],yes
"Transmembrane emp24 domain-containing protein 9, Q9BVK6",listed as a hit,[41],yes
"ADP/ATP translocase 3, P12236",listed as a hit,[42],yes
"Tubulin alpha-4A chain, P68368",listed as a hit,Tubulin alpha-1A chain,yes
"Selenoprotein F, O60613",listed as a hit,[43],yes
"Cullin-2, Q13617",listed as a hit,[44],yes
"V-type proton ATPase subunit D, P57746",listed as a hit,[45],yes
same,listed as a hit,[46],yes
"V-type proton ATPase catalytic subunit A, P50516",listed as a hit,[47],yes
same,listed as a hit,[48],yes
"V-type proton ATPase subunit E 1, P50518",listed as a hit,[49],yes
same,listed as a hit,[50],yes
"V-type proton ATPase subunit B, brain isoform, P62814",listed as a hit,[51],yes
"Vesicle-associated membrane protein 7, P51809",listed as a hit,[52],yes
"Vesicle-associated membrane protein-associated protein B, Q9QY76",listed as a hit,[53],yes
"Neurofilament medium polypeptide, P07197",listed as a hit,Vimentin,yes
"RNA-splicing ligase RTCB, Q99LF4",listed as a hit,[54],yes
"MICOS complex subunit MIC60, Q16891",listed as a hit,[55],yes

# Source: PMC11024108
